# PubChem BioAssay AID743025 (Vanderbilt Specialized Chemistry Center, 2013)
# Values without a mark were called inactive. Activity calls are given as the source filed them.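 How the source made its calls: active means IC50 below 10 µM at human M5 in a calcium flux test, acting as a negative modulator; inactive means the rest.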
# Target: Muscarinic acetylcholine receptor M5 (Homo sapiens) (UniProt P08912)
# Assay: inhibition of ACh-evoked M5 calcium signal – cell-based, single concentration, human M5 (AID 743025)
# Conditions: CHO-K1 hM5, ACh EC80 calcium flux, Fluo-4; at 10 µM; hits give low values
# Muscarinic acetylcholine receptor M5 (Homo sapiens), sequence (P08912 whole entry, looked up): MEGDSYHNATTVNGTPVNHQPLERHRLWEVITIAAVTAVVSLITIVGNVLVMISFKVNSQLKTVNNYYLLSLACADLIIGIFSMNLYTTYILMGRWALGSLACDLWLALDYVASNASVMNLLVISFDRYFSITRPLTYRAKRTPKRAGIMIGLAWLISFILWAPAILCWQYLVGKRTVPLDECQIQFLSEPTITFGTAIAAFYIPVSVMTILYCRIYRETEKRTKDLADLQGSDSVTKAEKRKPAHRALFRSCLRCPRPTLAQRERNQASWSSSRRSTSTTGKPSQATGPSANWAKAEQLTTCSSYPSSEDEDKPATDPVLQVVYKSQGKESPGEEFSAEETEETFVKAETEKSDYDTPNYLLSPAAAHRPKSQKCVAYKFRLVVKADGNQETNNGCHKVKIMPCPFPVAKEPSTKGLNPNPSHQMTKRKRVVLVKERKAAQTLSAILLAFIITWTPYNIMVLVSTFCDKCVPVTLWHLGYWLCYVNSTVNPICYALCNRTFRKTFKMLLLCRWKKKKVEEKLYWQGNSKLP
row,Structure (SMILES),activity remaining
1,O=C(c1ccc(C(F)(F)F)cc1)N1CCN2C(=O)c3ncccc3C12c1ccccc1 (configuration not stated),72.2%
2,O=C1c2ccccc2C2(c3ccccc3)NCCN12 (configuration not stated),89.3%
3,CCCN1C(=O)c2ccccc2C1c1ccccc1 (configuration not stated),86.1%
4,O=C(c1ccc2c(c1)OCO2)N1CCN2C(=O)c3ccccc3C12c1ccc(Cl)cc1 (configuration not stated),8.65% (active)
5,O=C(c1ccc(F)c(F)c1)N1CCN2C(=O)c3ccccc3C12c1ccc(F)cc1 (configuration not stated),64.5%
6,O=C(c1ccccc1)N1CCN(C(=O)c2ccccc2)C1c1ccccc1,85.3%
7,O=C(c1cccc(C(F)(F)F)c1)N1CCN2C(=O)c3ccccc3C12c1ccc(F)cc1 (configuration not stated),0.24% (active)
8,O=C1c2ccccc2C2(c3ccccc3)N1CCN2C(=O)c1c(F)cccc1F (configuration not stated),84%
9,CCOc1ccc(C(=O)N2CCN3C(=O)c4ccccc4C23c2ccccc2)cc1 (configuration not stated),61.1%
10,CSc1ccc(C(=O)N2CCN3C(=O)c4ccccc4C23c2ccccc2)cc1 (configuration not stated),58%
11,O=C(c1ccccn1)N1CCN2C(=O)c3ccccc3C12c1ccccc1 (configuration not stated),100%
12,O=C(c1ccc(F)cc1)N1CCN2C(=O)c3ccccc3C12c1ccc(Cl)cc1 (configuration not stated),78.8%
13,O=C(c1ccccc1)N1CCCN2C(=O)c3ccccc3C12c1ccc(Cl)cc1 (configuration not stated),82.5%
14,O=C(Nc1ccccc1)N1CCN2C(=O)c3ccccc3C12c1ccccc1 (configuration not stated),85.4%
15,Cc1ccc(C(=O)N2CCCN3C(=O)c4ccccc4C23c2ccc(Cl)cc2)cc1 (configuration not stated),74.8%
16,O=C(c1ccc(F)c(F)c1)N1CCN2C(=O)c3ccccc3C12c1ccc(O)cc1 (configuration not stated),65.9%
17,O=C(c1ccc(F)cc1)N1CCN2C(=O)c3ccccc3C12c1ccc(F)cc1 (configuration not stated),69.7%
18,O=C(c1ccc(OC(F)(F)F)cc1)N1CCN2C(=O)c3ccccc3C12c1ccc(F)cc1 (configuration not stated),69.4%
19,O=C(c1ccc(F)c(F)c1)N1CCN2C(=O)c3ccccc3C12c1ccccc1 (configuration not stated),0.88% (active)

row,Structure (SMILES),activity remaining
1,O=C(Nc1cccc(Cl)c1)N1CCN2C(=O)c3ccccc3C12c1ccccc1 (configuration not stated),83%
2,Cc1ccc(C(=O)N2CCN3C(=O)c4ccccc4C23c2ccc(Cl)cc2)cc1 (configuration not stated),17.9% (active)
3,O=C(c1cc(Cl)cc(Cl)c1)N1CCCN2C(=O)c3ccccc3C12c1ccccc1 (configuration not stated),51.9% (active)
4,Cc1ccccc1C(=O)N1CCN2C(=O)c3ccccc3C12c1ccccc1 (configuration not stated),50.5% (active)
5,O=C(c1ccc(C(F)(F)F)cc1)N1CCN2C(=O)c3ccccc3C12c1ccccc1 (configuration not stated),1.06% (active)
6,Cc1ccc(C23c4ccccc4C(=O)N2CCN3C(=O)c2cccc(C(F)(F)F)c2)cc1 (configuration not stated),28.8% (active)
7,O=C(c1ccccc1)c1ccccc1C(=O)N1CCN(C(=O)c2ccccc2)CC1,85.5%
8,O=C(c1ccc(Cl)c(Cl)c1)N1CCN2C(=O)c3ccccc3C12c1ccccc1 (configuration not stated),30.5% (active)
9,COc1ccc(C23c4ccccc4C(=O)N2CCN3C(=O)c2ccc(F)cc2)cc1 (configuration not stated),62.4%
10,COc1cc(C(=O)N2CCN3C(=O)c4ccccc4C23c2ccc(Cl)cc2)cc(OC)c1OC (configuration not stated),63.4%
11,Cc1ccccc1C(=O)N(C)C(c1ccccc1)c1ccccc1,81.6%
12,COc1ccc(C(=O)N2CCN3C(=O)c4ccccc4C23c2ccccc2)cc1 (configuration not stated),77.7%
13,CC(C)(C)C(=O)N1CCN2C(=O)c3ccccc3C21c1ccccc1 (configuration not stated),83.6%
14,O=C(c1cccc(C(F)(F)F)c1)N1CCN2C(=O)c3ccccc3C12c1ccccc1 (configuration not stated),6.77% (active)
15,Cc1ccc(C23c4ccccc4C(=O)N2CCN3C(=O)c2ccc(OC(F)(F)F)cc2)cc1 (configuration not stated),6.55% (active)
16,CSc1ccc(C23c4ccccc4C(=O)N2CCN3C(=O)c2ccc(F)c(F)c2)cc1 (configuration not stated),14.6% (active)
17,O=C(c1ccc(Cl)cc1)N1CCN2C(=O)c3ccccc3C12c1ccccc1 (configuration not stated),89.9%
18,O=C(c1ccccc1)N1CCN2C(=O)c3ccccc3C12c1ccc(Cl)cc1 (configuration not stated),1.2% (active)
